From the supplement of paper PMC11417369
In all, about 25,000 sequences were measured (“ln(normalized median fluorescence intensity)”: median about 7.1, highest 2% from about 10 on). The list comes from a sample in which the highest values are over-represented; it also holds similar and randomly drawn sequences.

What follows are sequences tested on PfSIP2 AP2 domain 1 (GST-tagged) (assay: gcPBM binding intensity (ln(normalized median fluorescence intensity)); higher = stronger DNA binding).
Outline: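 In this array assay, P. falciparum DNA-binding domains with a GST tag, expressed in E. coli, were applied for 1 h to primer-extended double-stranded 36-bp intergenic genomic probes and negative controls on an Agilent 4 × 180k array. Bound protein was visualised with Alexa488 anti-GST antibody at 488 nm. Binding intensity is the highest Masliner-normalised natural-log median intensity across replicate spots of either probe orientation.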

Going from “AATATATCCTATTCGAACAAAAATACATGCACATAT [CACACA_negctrl_site1058]” to “AAGGATTATTTTAATCGTACATGTGTAAATAATATA [XGTACX_site6177]”, the “gcPBM binding intensity (ln)” value falls from 9.28 to 6.98.

Compared with “AATAAATAAATATATATATATATATAATATCATAAA [CACACA_negctrl_site337]”, “TAAAGAAAAATATAAAGTACAAAAATAAAAAAAATA [XGTACX_site8226]” is lower in “gcPBM binding intensity (ln)” value: 7.29 for the first, 6.93 for the second.

First: AGCATTAAAAATGGAATGGAATTAAGCTATATATTA [CACACA_negctrl_site1571]
Second: TTAAAGTTACATTCGACACACACATAACAACTAAAT [CACACA_site9130]
The “gcPBM binding intensity (ln)” value of the first is lower: 6.63 for the first, 7.1 for the second.

Compared with “AAAAAAAAAGATCACACACACATAAATATAAACAAA [CACACA_site5285]”, “ACATACATATGTAAATGTACAAAATATCCATAGATT [XGTACX_site2782]” is lower in “gcPBM binding intensity (ln)” value: 6.92 for the first, 6.81 for the second.

First: TCAGATCCATAGAAGGTGCAAATAACAAAAATACAA [GTGCAC_site9610]
Second: AAATAACAAAAGAAGGTGCTCATAAAAATTCATACA [GTGCAC_site9864]
The “gcPBM binding intensity (ln)” value of the first is higher: 10.9 for the first, 8.23 for the second.

Compared with “TATAATGCTCTTCTTTGTACATATTATGATTATATT [XGTACX_site2332]”, “TTTGTTTGGTTTTGGTGTACTTTTTTTTTTTTTTCT [XGTACX_site2050]” is higher in “gcPBM binding intensity (ln)” value: 7.15 for the first, 7.16 for the second.

Compared with “TTAGCAGGACGTTTGGTGCACGTACTGTTTTTCTTT [GTGCAC_site9856]”, “CTTCTGGACAGGAATGCACACATTTTTTTTTCTTTT [CACACA_site1807]” is lower in “gcPBM binding intensity (ln)” value: 10.3 for the first, 7 for the second.

First: TTGACAGGAACGTTGGTGCACGTACTGTTTTTCTTT [GTGCAC_site9389]
Second: ATTTTTTTTTTTTTTTTTTGGTTTTCTTTAGGAGTT [CACACA_negctrl_site1258]
The “gcPBM binding intensity (ln)” value of the first is higher: 10.7 for the first, 6.9 for the second.

Going from “TACATGCTTATTTTAACACACAAATGGTAGTAATAA [CACACA_site766]” to “ATATTTTTCAAACATCGTACATTATGAGTTAAAATT [XGTACX_site584]”, the “gcPBM binding intensity (ln)” value rises from 6.93 to 7.02.

First: ATAAAAAGGAGACACACACACACACGCATATTTATA [CACACA_site6551]
Second: TTAATAATTAATTATAGTACACATTTATATTAATAA [XGTACX_site190]
The “gcPBM binding intensity (ln)” value of the first is higher: 7.08 for the first, 7.03 for the second.

Going from TTATATAATTTAATAGTGCAATTATATTAATTTTTC to “TGTGCACATAATTAGTGTACATTTTTTATTTAGACA [XGTACX_site317]”, the “gcPBM binding intensity (ln)” value rises from 7.73 to 10.9.

First: ATAATATATAATATAGTGCATTATTTATTAATTAAT [GTGCAC_site9852]
Second: GTATAATTATGTGCACGTACATATTTTATTATATAT [XGTACX_site8586]
The “gcPBM binding intensity (ln)” value of the first is higher: 10.1 for the first, 9.21 for the second.

First: AGACCTTTAATTTGTGTGCACATAATTAGTGTACAT [GTGCAC_site9434]
Second: TATATTATTAATTAAGCACACATTATTTTTATAATA [CACACA_site3982]
The “gcPBM binding intensity (ln)” value of the first is higher: 8.49 for the first, 6.89 for the second.

Compared with ATATATATATATATAGTGCACATTTATATAATTATT, “CTATTTCAATTTAGTGCACACATTTTAATTTATAAG [CACACA_site2040]” is lower in “gcPBM binding intensity (ln)” value: 10.6 for the first, 10.5 for the second.

Going from “ATTCCACCTTAAAACTGTACTTTCTCAATCTTTTAT [XGTACX_site796]” to “TTACTTAAATATAAGTGTCCTCAAAAAAAAAAAAAA [XGTACX_site460]”, the “gcPBM binding intensity (ln)” value falls from 7.22 to 6.94.

Going from “ATTCGTCACATTTTTTGATATATATATATATATATA [CACACA_negctrl_site1785]” to “TTTTTATTAAGACATGCATGGAAACGCACTATTTTA [TGCATGCA_site999]”, the “gcPBM binding intensity (ln)” value rises from 9.68 to 9.74.

First: GGGTTTTTTATTAATACATGCATGGAAACGCACTAT [TGCATGCA_site1000]
Second: TTTTAAAAACGGCATGCATGTAATACATGGAAGGAA [TGCATGCA_site480]
The “gcPBM binding intensity (ln)” value of the first is higher: 10.3 for the first, 7.46 for the second.

First: TTTATAAATATTCTCACACACTTTTTATTTTAACAA [CACACA_site6454]
Second: ATATAAATTTAATACACACCCAAAAAAAAAAAAAAA [CACACA_site3750]
The “gcPBM binding intensity (ln)” value of the first is higher: 6.93 for the first, 6.89 for the second.

First: TATGTTTTTACGTGTGTGCACTTTGTAGAGATAAGT
Second: ATATGTTTTGTTTACGTGCACTGCTTTGTTTATATA [GTGCAC_site9622]
The “gcPBM binding intensity (ln)” value of the first is higher: 10.7 for the first, 9.56 for the second.

First: ATGTAGATAAAACGTGTGCACATGTTTTTTGTTATT
Second: AGGATATGCAGACACACACACATATAGATTTATATA [CACACA_site7100]
The “gcPBM binding intensity (ln)” value of the first is higher: 8.7 for the first, 7.08 for the second.

Going from “GTTAGGATAGATTAGACATGCACATAAATGCACTTC [TGCATGCA_site561]” to “AAAATTAGATTATGCACACACACTTAAAAATAATAA [CACACA_site1975]”, the “gcPBM binding intensity (ln)” value falls from 11 to 8.5.

Going from “TGTACGAGTCGTAGAGTGCAGTCTGGAGAAAAGTAC [GTGCAC_site9683]” to “TTTTTTATGCTAACTTCTTTTTCCTTATAAAATTGG [TGCATGCA_negctrl_site598]”, the “gcPBM binding intensity (ln)” value falls from 8.91 to 7.06.

“TAATATATGTATTGCACACCTATAACCATTATTTCT [CACACA_site1498]” was tested, and the “gcPBM binding intensity (ln)” value was 7.06.
